From PubChem BioAssay (EPA / NIEHS)
Records with an inconclusive call do not appear. Active and inactive are the calls of the source. The calls were made as follows, unless noted: active = hit-call score of the fitted dose curve at least 0.9, where 1 is the maximum; inactive = score below 0.9.

Experiments:
[1] = BSK_SAg_PBMCCytotoxicity: PBMC Cytotoxicity Assessment in the BioMAP Diversity Plus: SAg Assay (AID 2283093); conditions: primary human HUVEC with PBMC;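 also: PBMC viability measured as Alamar Blue reduction fluorescence at 546/580 nm; fitted both ways against DMSO so a hit may be loss or gain of signal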;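 as to AC50: PBMC superantigen activated with SEB plus TSST-1 one hour after compound addition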
Method in brief: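 Alamar Blue reduction (6 h, ex/em 546/580 nm) read after 90 h culture of PBMC pre-dosed 1 h then stimulated with SEB plus TSST-1, 20 ng/mL each. Gain or loss of signal fitted relative to DMSO.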

[2] = read-out: Interleukin-8 (IL8), CXCL8 (gene 3576); assay: BSK_SAg_IL8: BioMAP Diversity Plus: SAg Assay for Interleukin-8 (IL8) Biomarker Activity (AID 2283094); conditions: primary human HUVEC with PBMC; actives raise or lower the signal
Method in brief: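 ELISA readout of IL-8 from a superantigen-activated endothelial/PBMC primary human co-culture, taken 24 h post-dosing and fitted in both directions against DMSO; parallel SRB total-protein staining flags overt cytotoxicity.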

[3] = BSK_SAg_Proliferation: Cell Proliferation Assessment in the BioMAP Diversity Plus: SAg Assay (AID 2283095); conditions: primary human HUVEC with PBMC;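 also: relative cell number as total protein by SRB absorbance in sub-confluent culture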
Method in brief: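 Relative cell number in the endothelial cell/PBMC co-culture was quantified at 96 h by SRB staining (0.1% SRB, 10% TCA fixation, read at 560 nm). Curves were fitted in both directions relative to DMSO baseline.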

[4] = BSK_SAg_SRB: Viability Assessment in the BioMAP Diversity Plus: SAg Assay (AID 2283096); conditions: primary human HUVEC with PBMC;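 also: cells read one day after compound addition; hits may be either gain or loss of signal compared with DMSO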
Method in brief: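 SRB absorbance at 560 nm served as the viability read-out. Cells (HUVEC plus peripheral blood mononuclear cells) were TCA-fixed and stained 24 h post-dosing; activity fitted in both directions against DMSO controls.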

[5] = biological target: human CYP1A1, CYP1A1 (gene 1543) (UniProt P04798); assay: NVS_ADME_hCYP1A1: NovaScreen (NVS) CYP450-related Enzyme Activity (ADME) Assay for human CYP1A1 (AID 2283100; active = hit-call score of the fitted dose curve at least 0.9, where 1 is the maximum)
human CYP1A1, CYP1A1 (gene 1543), sequence (P04798 whole entry, looked up): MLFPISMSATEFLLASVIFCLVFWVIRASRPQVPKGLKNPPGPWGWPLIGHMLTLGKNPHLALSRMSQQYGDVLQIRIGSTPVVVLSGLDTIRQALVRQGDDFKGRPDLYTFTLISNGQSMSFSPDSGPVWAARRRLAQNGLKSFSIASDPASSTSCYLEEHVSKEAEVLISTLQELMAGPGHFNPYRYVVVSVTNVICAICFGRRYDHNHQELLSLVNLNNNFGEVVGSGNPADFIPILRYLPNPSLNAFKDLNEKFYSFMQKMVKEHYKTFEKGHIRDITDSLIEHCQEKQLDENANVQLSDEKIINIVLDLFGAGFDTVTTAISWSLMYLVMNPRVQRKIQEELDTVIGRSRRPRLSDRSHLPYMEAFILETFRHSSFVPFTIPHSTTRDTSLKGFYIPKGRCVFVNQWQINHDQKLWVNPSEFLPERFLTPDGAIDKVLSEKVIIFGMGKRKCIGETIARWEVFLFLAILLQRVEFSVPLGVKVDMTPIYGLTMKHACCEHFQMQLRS
Method in brief: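 Inhibition of recombinant CYP1A1 turnover was assessed fluorometrically in a biochemical format 1 h after compound exposure. Testing began at 10 uM in duplicate and progressed to concentration series reaching 20 uM, with on-plate positive and negative controls.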

[6] = biological target: human CYP2D6, CYP2D6 (gene 1565) (UniProt P10635); assay: NVS_ADME_hCYP2D6: NovaScreen (NVS) CYP450-related Enzyme Activity (ADME) Assay for human CYP2D6 (AID 2283107; active = hit-call score of the fitted dose curve at least 0.9, where 1 is the maximum)
human CYP2D6, CYP2D6 (gene 1565), sequence (P10635 whole entry, looked up): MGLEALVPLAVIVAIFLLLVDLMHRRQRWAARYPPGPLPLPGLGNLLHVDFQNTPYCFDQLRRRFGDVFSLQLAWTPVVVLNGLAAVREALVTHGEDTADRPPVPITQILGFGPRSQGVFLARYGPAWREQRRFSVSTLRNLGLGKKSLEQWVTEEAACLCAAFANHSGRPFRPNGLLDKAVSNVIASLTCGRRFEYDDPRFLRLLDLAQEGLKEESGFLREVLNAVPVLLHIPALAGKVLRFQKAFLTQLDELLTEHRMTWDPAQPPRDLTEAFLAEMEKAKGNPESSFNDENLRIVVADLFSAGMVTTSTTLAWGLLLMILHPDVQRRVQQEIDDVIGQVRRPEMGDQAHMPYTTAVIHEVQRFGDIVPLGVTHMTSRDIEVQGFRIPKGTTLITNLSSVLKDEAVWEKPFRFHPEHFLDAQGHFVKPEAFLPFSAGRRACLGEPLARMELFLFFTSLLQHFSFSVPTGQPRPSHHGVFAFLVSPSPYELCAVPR
Method in brief: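 Biochemical fluorescence assay, insect-cell-derived enzyme. Read at 1 h; inhibition taken from loss of signal against acetonitrile. Screened at 10 uM in duplicate, with concentration series for actives.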

[7] = biological target: human CYP1A2, CYP1A2 (gene 1544) (UniProt P05177); assay: NVS_ADME_hCYP1A2: NovaScreen (NVS) CYP450-related Enzyme Activity (ADME) Assay for human CYP1A2 (AID 2283102; active = hit-call score of the fitted dose curve at least 0.9, where 1 is the maximum;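 as to AC50: fluorescence from turnover of a fluorogenic substrate by recombinant insect-cell CYP1A2; potency for inhibition since loss of fluorescence marks reduced CYP1A2 activity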)
human CYP1A2, CYP1A2 (gene 1544), sequence (P05177 whole entry, looked up): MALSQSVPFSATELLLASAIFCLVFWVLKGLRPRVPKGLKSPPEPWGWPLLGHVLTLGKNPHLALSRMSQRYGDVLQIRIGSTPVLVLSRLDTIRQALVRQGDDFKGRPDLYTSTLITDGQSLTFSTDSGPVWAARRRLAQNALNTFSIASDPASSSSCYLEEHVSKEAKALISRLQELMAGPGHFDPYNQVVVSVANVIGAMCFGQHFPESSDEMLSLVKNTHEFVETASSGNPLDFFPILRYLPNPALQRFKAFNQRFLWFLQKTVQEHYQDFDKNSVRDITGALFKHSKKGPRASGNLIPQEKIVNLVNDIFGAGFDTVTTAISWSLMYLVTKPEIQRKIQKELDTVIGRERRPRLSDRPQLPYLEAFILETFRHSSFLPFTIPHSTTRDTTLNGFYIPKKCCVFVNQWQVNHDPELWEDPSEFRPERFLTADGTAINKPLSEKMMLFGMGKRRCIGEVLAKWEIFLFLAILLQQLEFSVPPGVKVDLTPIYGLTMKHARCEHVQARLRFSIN
Method in brief: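 Inhibition scored as decrease in fluorescent product versus acetonitrile negative control. Enzyme: insect-cell recombinant human CYP1A2, substrate-specific, cell-free. Reading at 0.5 h; 10 uM duplicate initial screen with positive and negative controls on every plate.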

[8] = biological target: human CYP2B6, CYP2B6 (gene 1555) (UniProt P20813); assay: NVS_ADME_hCYP2B6: NovaScreen (NVS) CYP450-related Enzyme Activity (ADME) Assay for human CYP2B6 (AID 2283101; active = hit-call score of the fitted dose curve at least 0.9, where 1 is the maximum)
human CYP2B6, CYP2B6 (gene 1555), sequence (P20813 whole entry, looked up): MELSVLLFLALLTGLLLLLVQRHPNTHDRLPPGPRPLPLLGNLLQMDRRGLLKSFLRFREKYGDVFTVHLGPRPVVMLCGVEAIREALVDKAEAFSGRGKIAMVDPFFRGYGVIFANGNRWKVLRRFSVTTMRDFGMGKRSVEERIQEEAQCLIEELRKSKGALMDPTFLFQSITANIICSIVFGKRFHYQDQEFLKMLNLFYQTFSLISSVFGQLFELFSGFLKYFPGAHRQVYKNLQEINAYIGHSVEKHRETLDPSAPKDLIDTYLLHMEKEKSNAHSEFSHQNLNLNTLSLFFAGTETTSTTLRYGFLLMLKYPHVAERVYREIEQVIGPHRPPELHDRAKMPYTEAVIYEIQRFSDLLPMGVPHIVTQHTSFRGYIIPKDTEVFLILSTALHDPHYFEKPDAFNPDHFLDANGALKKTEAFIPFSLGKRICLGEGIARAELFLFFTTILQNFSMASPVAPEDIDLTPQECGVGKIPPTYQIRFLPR
Method in brief: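 Compounds were first screened in duplicate at 10 uM against recombinant enzyme, with the fluorescent product measured after 1 hour. Active compounds were retested over a concentration series. Loss of fluorescence versus acetonitrile control was scored as reduced enzyme activity.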

[9] = biological target: human CYP19A1, CYP19A1 (gene 1588) (UniProt P11511); assay: NVS_ADME_hCYP19A1: NovaScreen (NVS) CYP450-related Enzyme Activity (ADME) Assay for human CYP19A1 (AID 2283098; active = hit-call score of the fitted dose curve at least 0.9, where 1 is the maximum;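 also: potency for inhibitors seen as loss of fluorescent enzyme signal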)
human CYP19A1, CYP19A1 (gene 1588), sequence (P11511 whole entry, looked up): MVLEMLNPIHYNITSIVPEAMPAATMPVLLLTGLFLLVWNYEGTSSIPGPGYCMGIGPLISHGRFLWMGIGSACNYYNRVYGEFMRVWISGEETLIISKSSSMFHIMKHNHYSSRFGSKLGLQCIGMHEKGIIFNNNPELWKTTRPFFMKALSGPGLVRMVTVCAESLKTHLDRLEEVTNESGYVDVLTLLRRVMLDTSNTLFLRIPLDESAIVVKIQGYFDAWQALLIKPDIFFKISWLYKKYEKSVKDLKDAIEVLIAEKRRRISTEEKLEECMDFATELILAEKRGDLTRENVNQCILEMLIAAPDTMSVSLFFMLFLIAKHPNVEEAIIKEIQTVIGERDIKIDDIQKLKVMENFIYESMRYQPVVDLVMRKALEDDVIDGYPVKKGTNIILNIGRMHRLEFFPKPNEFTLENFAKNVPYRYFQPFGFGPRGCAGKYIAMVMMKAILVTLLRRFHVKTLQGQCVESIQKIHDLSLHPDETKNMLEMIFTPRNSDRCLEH
Method in brief: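 Primary testing was in duplicate at a single 10 uM concentration, with actives followed up in concentration-response series. Fluorescence read-out of recombinant enzyme activity at 0.5 h, cell-free. Acetonitrile was the negative-control baseline.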

[10] = biological target: human CYP2A6, CYP2A6 (gene 1548) (UniProt P11509); assay: NVS_ADME_hCYP2A6: NovaScreen (NVS) CYP450-related Enzyme Activity (ADME) Assay for human CYP2A6 (AID 2283099; active = hit-call score of the fitted dose curve at least 0.9, where 1 is the maximum)
human CYP2A6, CYP2A6 (gene 1548), sequence (P11509 whole entry, looked up): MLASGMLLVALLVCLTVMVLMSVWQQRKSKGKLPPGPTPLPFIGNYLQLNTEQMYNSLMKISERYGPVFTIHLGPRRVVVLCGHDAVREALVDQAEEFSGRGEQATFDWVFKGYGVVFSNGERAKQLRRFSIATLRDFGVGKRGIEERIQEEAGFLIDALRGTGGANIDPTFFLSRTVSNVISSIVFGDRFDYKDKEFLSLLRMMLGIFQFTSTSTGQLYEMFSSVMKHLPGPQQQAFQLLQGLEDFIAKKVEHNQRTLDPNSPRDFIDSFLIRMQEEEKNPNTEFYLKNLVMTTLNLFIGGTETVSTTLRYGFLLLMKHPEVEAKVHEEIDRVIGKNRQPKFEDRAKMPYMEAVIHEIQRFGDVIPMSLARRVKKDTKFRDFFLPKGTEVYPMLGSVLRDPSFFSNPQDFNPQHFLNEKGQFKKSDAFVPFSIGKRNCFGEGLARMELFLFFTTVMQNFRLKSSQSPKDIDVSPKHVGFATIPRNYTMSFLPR
Method in brief: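 Loss of fluorescence signal relative to acetonitrile vehicle reported CYP2A6 inhibition in a cell-free system using insect-cell-derived enzyme. Readings were taken at 0.5 h; top concentration in follow-up dose series was 20 uM.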

Measured: AC50

CCOC(=O)COc1ccc2c(c1)CC(NCC(O)c1cccc(Cl)c1)CC2 (configuration not stated)
active: [1] 27.2 µM | [2] 18.3 µM | [3] 31.7 µM | [4] 27.2 µM | [6] 2.51 µM
inactive: [5]

Fc1ccccc1[C@@H](F)COC1CCC(Nc2ncnc3[nH]ncc23)CC1 (some centres not stated)
active: [1] 13.7 µM | [2] 20 µM | [3] 26.8 µM | [4] 25.4 µM
inactive: [5]

Oc1ccc2c(c1)-c1ccccc1C2
inactive: [1] | [2] | [3]
active: [4] 20 µM | [5] 6.18 µM | [7] 0.691 µM

O=C(O)c1cc(N=Nc2ccc(S(=O)(=O)Nc3ccccn3)cc2)ccc1O
inactive: [1] | [2] | [3] | [4] | [5]

O=c1[nH]c2ccc(S(=O)CCN3CCC(Cc4ccc(F)cc4)CC3)cc2o1 (configuration not stated)
active: [6] 1.3 µM
inactive: [1] | [2] | [3] | [4]

Cc1ccc(N)cc1O
active: [1] 9.99 µM | [3] 8.98 µM | [6] 3.9 µM
inactive: [2] | [4]

CC(C)=CCCC(C)CCO (configuration not stated)
inactive: [1] | [2] | [3] | [4] | [5]

CCc1cc(SCc2sc(-c3ccc(C(F)(F)F)cc3)nc2CN2CCN(c3ccc(OC)cc3)CC2)ccc1OCC(=O)O
inactive: [5]
active: [1] 21.5 µM | [2] 20 µM | [3] 9.97 µM | [4] 14.2 µM

Nc1ccc(Nc2ccccc2)cc1
active: [1] 5.36 µM | [2] 8.78 µM | [3] 14 µM | [8] 4.35 µM | [7] 15.1 µM | [6] 13.8 µM
inactive: [4]

Cc1[nH]cnc1C[C@H]1CCc2c(C)c3ccccc3n2C1=O
active: [1] 30.7 µM | [2] 24.7 µM | [3] 31 µM | [4] 26.8 µM | [5] 3.83 µM | [8] 4.01 µM | [7] 1.78 µM | [6] 3.98 µM

CCOC(=O)c1ccc(C2CCC(NC[C@H](O)COc3ccc(O)c(NS(C)(=O)=O)c3)CC2)cc1 (some centres not stated)
inactive: [8]
active: [1] 20.6 µM | [2] 28.8 µM | [3] 14.4 µM | [4] 26.3 µM | [9] 0.513 µM

CC(C)CCCCCCCOC(=O)CCCCC(=O)OCCCCCCCC(C)C
inactive: [1] | [2] | [3] | [4]

CN(C)c1ccc(N=NS(=O)(=O)O)cc1
inactive: [1] | [2] | [4]
active: [3] 19 µM | [9] 12 µM

CN(C)c1ccc(Cc2ccc(N(C)C)cc2)cc1
active: [3] 30.9 µM | [8] 1.02 µM
inactive: [1] | [2] | [4] | [10] | [5]

CCCCCCc1ccc(O)cc1O
inactive: [7]
active: [1] 33.1 µM | [2] 24.4 µM | [3] 31 µM | [9] 4.09 µM | [8] 4.64 µM | [6] 8.17 µM

CCCCCCCCCCCCCCCO
active: [1] 30.7 µM | [2] 28.6 µM | [3] 29.5 µM | [4] 34.6 µM

CC(C)c1cccc(C(C)C)c1N1C(=O)c2ccc(O)cc2C1=O
active: [3] 20 µM | [4] 19.3 µM
inactive: [1] | [2] | [6]

Cc1c(-c2cccnc2)c2ccccc2n1CCCCC(=O)O
inactive: [1] | [2] | [4]
active: [3] 20 µM | [5] 4.39 µM | [7] 13.9 µM

CC1=CC(=O)CC(C)(C)C1
inactive: [1] | [2] | [3] | [4] | [10]

CCOCCO
inactive: [1] | [2] | [3] | [4] | [10]

CC(C)(O)c1coc(S(=O)(=O)NC(=O)Nc2c3c(cc4c2CCC4)CCC3)c1
inactive: [1] | [2] | [3] | [4] | [5]
active: [8] 6.39 µM | [7] 16 µM

O=P(OC(CCl)CCl)(OC(CCl)CCl)OC(CCl)CCl
inactive: [1] | [4] | [10]
active: [2] 20 µM | [3] 25.3 µM | [8] 6.54 µM

COc1cccc(-c2ccc(/C=C\CN3CCCCCC3)cc2Cl)c1
active: [2] 25 µM | [4] 27.2 µM
inactive: [3]

O=C(OC[C@H]1O[C@@H](OC(=O)c2cc(O)c(O)c(OC(=O)c3cc(O)c(O)c(O)c3)c2)[C@H](OC(=O)c2cc(O)c(O)c(OC(=O)c3cc(O)c(O)c(O)c3)c2)[C@@H](OC(=O)c2cc(O)c(O)c(OC(=O)c3cc(O)c(O)c(O)c3)c2)[C@@H]1OC(=O)c1cc(O)c(O)c(OC(=O)c2cc(O)c(O)c(O)c2)c1)c1cc(O)c(O)c(OC(=O)c2cc(O)c(O)c(O)c2)c1
inactive: [1]
active: [2] 10.2 µM | [3] 6.18 µM | [4] 9.72 µM | [7] 2.01 µM

CC(C)=CCCC(C)=CC=O
inactive: [1] | [2] | [3] | [4] | [10]
